Consider 27 compounds from PubChem BioAssay (NCATS).

“And” between values parts separate entries of the source, which are not always exact repeats. Equal values may be shown once. Records with an inconclusive call do not appear. The source made the active and inactive calls. Unless noted, the call rests on the fitted dose curve; in most records, active means well fitted curve in the direction sought with a large enough effect; inconclusive means small, poorly fitted or top-dose-only effect, or another doubt; inactive means no such curve, though single readings can be large; an effect the other way counts as inactive or inconclusive.

Experiment [1] deals with Calcium and integrin-binding protein 1 (Homo sapiens) (UniProt Q99828). Nature of the experiment: Primary qHTS for Identification of Calcium Integrin Binding Protein 1 (CIB1) Competitor (AID 1508620).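 Further: GST tagged CIB1 binding a fluorescein labelled alphaIIb integrin peptide tracer; top concentration of the series differs between compounds; on the % scale 0 is the no-effect control and ±100 the full control effect.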 An outline of the steps: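 Fluorescence polarization competition: CIB1-GST (1 uM final) preincubated with compound 15 min at room temperature, then FITC-labeled alphaIIb peptide (100 nM final) added for another 15 min. Polarization read at Ex 480/Em 540.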

Experiment [2] is described as follows: NCATS anti-infectives library activity on HEK293 viability as a counter-qHTS vs the C. elegans viability qHTS (AID 1745854). Further: on the % scale 0 is the no-effect control and ±100 the full control effect. Put shortly:
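CellTiter-Glo luminescence, read on a CCD imager, scored viability of HEK293 cells after 24 hr compound exposure at 37C. Library tested in several concentrations, 1:5 steps, up to 41.7 uM; digitonin served as control.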
(In general: In qHTS, concentration-response curves come from the screen itself.)

The nature of experiment [3]: Primary qHTS for inhibitors of nuclear receptor binding SET domain protein 2 (NSD2) in an isogenic RCH-ACV NSD2 p.E1099K mutant (9B) (AID 1645876). Further: nearly all actives have a fitted effect of over 70% in size. Further: potency means the concentration at half of the fitted maximal effect.
Experiment [4] in a line: Primary qHTS for inhibitors of nuclear receptor binding SET domain protein 2 (NSD2) in an RCH-ACV wild type WT cells (2C) (AID 1645877). Further: nearly all actives have a fitted effect of over 70% in size. Further: potency means the concentration at half of the fitted maximal effect.
The target in experiment [5] is Cytochrome P450 2D6 (Homo sapiens) (UniProt P10635). The experiment in a line: Cytochrome P450 family 2 subfamily D member 6 (CYP2D6) small molecule antagonists: luciferase biochemical (cell-free) qHTS assay (AID 1645840; active means well fitted curve in the direction sought with a large enough effect in the repeat runs; an effect the other way counts as inactive or inconclusive; further: nearly all actives have a fitted effect of over 55% in size; further: potency means the concentration at half of the fitted maximal effect). An outline of the steps:
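P450-Glo CYP2D6 system: proluciferin substrate converted by enzyme to luciferin, read by luminescence proportional to activity. Enzyme-substrate mix with compound 10 min at room temperature, then NADPH regeneration 1 h before detection reagent.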

Experiment [6] concerns the target Cytochrome P450 2C9 (Homo sapiens) (UniProt P11712). The experiment in a line: Cytochrome P450 family 2 subfamily C member 9 (CYP2C9) small molecule antagonists: luciferase biochemical (cell-free) qHTS assay (AID 1645842; active means well fitted curve in the direction sought with a large enough effect in the repeat runs; an effect the other way counts as inactive or inconclusive; further: nearly all actives have a fitted effect of over 55% in size; further: potency means the concentration at half of the fitted maximal effect). Put shortly:
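P450-Glo CYP2C9 system: proluciferin substrate with enzyme in mix containing 0.4% BSA, 10 min at room temperature, then NADPH regeneration solution added and incubated 1 h at 37C. Detection reagent stopped reaction; luminescence read after 20 min as RLU.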

Experiment [7] is described as follows: Primary qHTS for small molecule stabilizers of the endoplasmic reticulum resident proteome: Secreted ER Calcium Modulated Protein (SERCaMP) assay (AID 1508630). Further: on the % scale 0 is the no-effect control and ±100 the full control effect. Put shortly: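 The SH-SY5Y reporter protocol was run at 3 concentrations up to 38.3 uM (primary) or 11 concentrations (follow-up): 16 h compound, 100 nM thapsigargin for 4 h, then extracellular luciferase luminescence.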

For experiment [8], the target named is Catechol O-methyltransferase (Homo sapiens) (UniProt P21964). Nature of the experiment: Confirmatory Screen for Target Class Profiling of Small Molecule Inhibitors of Methyltransferases (AID 1745852). On activity change, negative = inhibition: on the % scale 0 is the no-effect control and ±100 the full control effect. Particulars: MTase-Glo luminescence, SAH detection, recombinant enzyme; measured here: COMT max response; stronger effect = lower value.
Experiment [9] deals with Guanidinoacetate N-methyltransferase (Homo sapiens) (UniProt Q14353). The experiment is described as above. Particulars: activity change, negative = inhibition: at 57.3 µM (top of the series).
The target of experiment [10] is Nicotinamide N-methyltransferase (Homo sapiens) (UniProt P40261). The description is as above. The conditions noted are these: MTase-Glo luminescence, SAH detection, recombinant enzyme; measured here: NNMT max response; stronger effect = lower value.
For experiment [11], the target named is Phenylethanolamine N-methyltransferase (Homo sapiens) (UniProt P11086). Described as above. Particulars: MTase-Glo luminescence, SAH detection, recombinant enzyme; measured here: PNMT max response; stronger effect = lower value.
Sequence of Phenylethanolamine N-methyltransferase (Homo sapiens) (P11086 whole entry, looked up): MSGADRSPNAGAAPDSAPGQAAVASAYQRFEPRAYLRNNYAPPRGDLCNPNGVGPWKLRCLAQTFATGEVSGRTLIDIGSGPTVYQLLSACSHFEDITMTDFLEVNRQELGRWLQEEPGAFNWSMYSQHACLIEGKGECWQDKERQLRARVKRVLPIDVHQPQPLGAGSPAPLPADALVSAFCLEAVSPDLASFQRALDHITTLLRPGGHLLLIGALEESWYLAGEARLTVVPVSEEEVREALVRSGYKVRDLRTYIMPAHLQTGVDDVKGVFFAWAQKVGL

Sequence of Cytochrome P450 2C9 (Homo sapiens) (P11712 whole entry, looked up): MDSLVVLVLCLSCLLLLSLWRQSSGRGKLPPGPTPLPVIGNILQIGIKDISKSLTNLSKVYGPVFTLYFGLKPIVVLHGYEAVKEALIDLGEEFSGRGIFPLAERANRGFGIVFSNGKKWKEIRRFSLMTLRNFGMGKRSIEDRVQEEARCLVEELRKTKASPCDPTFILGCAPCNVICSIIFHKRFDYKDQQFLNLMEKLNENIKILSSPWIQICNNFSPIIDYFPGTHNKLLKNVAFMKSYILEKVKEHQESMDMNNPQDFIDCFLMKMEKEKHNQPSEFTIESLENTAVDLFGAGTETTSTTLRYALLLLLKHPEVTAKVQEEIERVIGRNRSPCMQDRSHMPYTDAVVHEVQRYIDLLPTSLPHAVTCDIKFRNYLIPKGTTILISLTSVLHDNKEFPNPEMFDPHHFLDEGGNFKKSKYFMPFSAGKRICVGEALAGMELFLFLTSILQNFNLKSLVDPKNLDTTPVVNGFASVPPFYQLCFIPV
Sequence of Cytochrome P450 2D6 (Homo sapiens) (P10635 whole entry, looked up): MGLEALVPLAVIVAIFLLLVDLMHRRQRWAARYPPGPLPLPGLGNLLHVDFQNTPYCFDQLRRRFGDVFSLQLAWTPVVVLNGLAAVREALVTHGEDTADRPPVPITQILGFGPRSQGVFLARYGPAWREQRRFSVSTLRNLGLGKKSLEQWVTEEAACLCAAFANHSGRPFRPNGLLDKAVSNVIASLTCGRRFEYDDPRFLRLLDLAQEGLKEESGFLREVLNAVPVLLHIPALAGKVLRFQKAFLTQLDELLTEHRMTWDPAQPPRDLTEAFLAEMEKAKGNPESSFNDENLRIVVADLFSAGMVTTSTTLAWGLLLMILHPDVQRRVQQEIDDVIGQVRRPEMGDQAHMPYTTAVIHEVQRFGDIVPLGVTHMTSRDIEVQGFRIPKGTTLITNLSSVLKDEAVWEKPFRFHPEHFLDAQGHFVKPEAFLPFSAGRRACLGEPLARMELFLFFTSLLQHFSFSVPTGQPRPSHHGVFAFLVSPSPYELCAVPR
Sequence of Calcium and integrin-binding protein 1 (Homo sapiens) (Q99828 whole entry, looked up): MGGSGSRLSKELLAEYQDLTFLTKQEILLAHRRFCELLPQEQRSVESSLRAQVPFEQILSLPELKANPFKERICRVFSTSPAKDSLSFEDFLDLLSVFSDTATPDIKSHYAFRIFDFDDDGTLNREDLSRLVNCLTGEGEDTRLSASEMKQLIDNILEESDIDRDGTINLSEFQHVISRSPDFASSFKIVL
Sequence of Nicotinamide N-methyltransferase (Homo sapiens) (P40261 whole entry, looked up): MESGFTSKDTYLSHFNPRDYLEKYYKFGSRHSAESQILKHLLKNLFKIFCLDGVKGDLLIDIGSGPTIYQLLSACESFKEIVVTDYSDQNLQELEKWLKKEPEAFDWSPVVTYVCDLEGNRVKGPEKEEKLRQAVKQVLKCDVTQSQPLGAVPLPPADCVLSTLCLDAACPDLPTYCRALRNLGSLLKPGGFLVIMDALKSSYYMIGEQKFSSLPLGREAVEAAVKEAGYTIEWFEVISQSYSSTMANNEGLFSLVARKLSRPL
Sequence of Catechol O-methyltransferase (Homo sapiens) (P21964 whole entry, looked up): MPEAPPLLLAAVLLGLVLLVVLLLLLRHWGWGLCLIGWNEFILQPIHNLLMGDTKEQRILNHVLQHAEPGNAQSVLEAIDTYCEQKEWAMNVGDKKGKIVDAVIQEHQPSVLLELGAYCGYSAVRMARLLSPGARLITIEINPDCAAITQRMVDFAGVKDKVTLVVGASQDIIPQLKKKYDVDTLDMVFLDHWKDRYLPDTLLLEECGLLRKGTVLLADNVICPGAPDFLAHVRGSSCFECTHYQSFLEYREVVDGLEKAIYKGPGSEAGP

As for `C[C@H](NCc1ccc(OCc2cccc(F)c2)cc1)C(N)=O`, the Potency entry in [1] and in [2] was “inactive” in each case.

In the case of `CC(C)c1cnn2c(NCc3ccccc3)cc(NCCCCCCN)nc12`, in [1], the Potency entry is “inactive”. The Potency in experiment [3] and in [4] was 20.9 µM (active) throughout.

For `CC(C)Oc1ccc(C(=O)N[C@H](CNC(=O)CN(C)C)Cc2ccc(-c3cn4cccc([C@H](C)O)c4n3)cc2)cc1Cl`, the Potency result in experiment [1] was “inactive”. Further, the Potency in experiment [5] is 5.35 µM (active); in experiment [6], 10.7 µM (active); in experiment [3], 0.059 µM (active); in [4], 0.059 µM (active).

Consider `COC(=O)[C@@H]1[C@H]2C[C@@H]3c4[nH]c5ccccc5c4CCN3C[C@@H]2CC[C@@H]1O`, for which the outcome in [7] is “inactive”.

For `CC1(C)CC(O)CC(C)(C)N1[O]`, the outcome in experiment [7] is “inactive”.

As to `N#Cc1cc(NC(=O)Nc2nnc(-c3ccncc3)s2)ccc1-c1cn[nH]c1`, the Potency entry in experiment [1], in experiment [3] and in experiment [4] was “inactive” throughout.

`COC(=O)[C@H](CCCN=C(N)N)NS(=O)(=O)c1ccc(C)cc1`: the Potency result in experiment [1], in experiment [3] and in [4] was “inactive” each time.

As to `N#Cc1c(C2CCNCC2)cc(-c2c(O)cccc2OCC2CC2)nc1N`, in [1], the Potency result is “inactive”. Further, the Potency in experiment [5] is 0.674 µM (active); in experiment [6] it was 8.49 µM (active); in experiment [3], 11.8 µM (active); in [4], 9.34 µM (active). Also, the activity in experiment [8] is -9.7%; in experiment [10], -55.9%; in [11], -6.86%. The activity change, negative = inhibition in [9] is 0.393%.

`CCCCCCCCc1ccc(CCC(N)(CO)CO)cc1`: the Potency entry in experiment [1] was “inactive”. Also, the Potency in experiment [3] and in experiment [4] was 8.33 µM (active) throughout.

`C=CC(=O)N1CCc2ccc(-n3c(=O)ccc4cnc5ccc(-c6cnn(C)c6)cc5c43)cc21`: the Potency entry in experiment [1] was “inactive”. In addition, the Potency is 0.363 µM (active) in experiment [3] and 0.323 µM (active) in experiment [4].

For the compound `N#CNC(=NCCCCCCOc1ccc(Cl)cc1)Nc1ccncc1`, the Potency result in experiment [1] is “inactive”. Further, the values for the Potency in experiment [3] and in experiment [4] were 0.0047 µM (active) and 0.0093 µM (active), respectively.

For the compound `CCCCCCCCCCCCc1ccc(S(=O)(=O)Nc2nncs2)cc1`, the Potency result in [1] and in experiment [3] was “inactive” each time.

In the case of `Cn1cc(-c2cnn3c(N)c(Br)c([C@H]4CCCNC4)nc23)cn1`, the Potency entry in experiment [1] was “inactive”. Further, in experiment [7], the outcome is “inactive”. Moreover, the activity in experiment [8] was -1.78%; in experiment [10], -6.14%; in experiment [11], -78.4%. The compound also registered an activity change, negative = inhibition in [9] of 2.57%.

`CN(C)c1ccc2cc(C(=O)N[C@@H](CCCN=C(N)CCl)C(=O)NCc3ccccc3)ccc2c1`: the Potency entry in [1], in experiment [3] and in experiment [4] was “inactive” in each case.

In the case of `C[C@H](NC(=O)[C@@H](O)c1cc(F)cc(F)c1)C(=O)N[C@@H]1C(=O)N(C)c2ccccc2-c2ccccc21`, the Potency entry in experiment [1], in experiment [3], in experiment [4] and in [2] was “inactive” in each case.

Regarding `COc1ccc2c(c1OC)C(=O)OC2[C@H]1c2c(cc3c(c2OC)OCO3)CCN1C` (stereo partly specified), in experiment [1], the Potency entry is “inactive”. The Potency in experiment [3] is 20.9 µM (active); in experiment [4], 23.5 µM (active).

For `C[C@]12CC[C@@H]3c4ccc(O)cc4CC[C@H]3[C@H]1CC[C@H]2O`, the outcome in [7] was “inactive”.

With `Nc1cccc2c1C(=O)N(C1CCC(=O)NC1=O)C2=O` (stereo unspecified), the outcome in [7] is “inactive”.

In the case of `CCc1ccc(C(=O)Nc2cc(CN3CCN(C)CC3)cc(C(F)(F)F)c2)cc1C#Cc1cnc2ccnn2c1`, in experiment [1], the Potency entry is “inactive”. Moreover, the Potency in [3] is 5.78 µM (active) and 5.25 µM (active); in [4], 5.15 µM (active) and 4.17 µM (active).

On to `CCN(C(=O)c1c(O)c2c(Cl)cccc2n(C)c1=O)c1ccccc1`, for which the Potency entry in [1] and in experiment [4] was “inactive” throughout. In addition, the outcome in experiment [7] was “inactive”.

As for `CCCc1nc(C(C)(C)O)c(C(=O)O)n1Cc1ccc(-c2ccccc2-c2nn[nH]n2)cc1`, the Potency entry in experiment [1], in experiment [5], in [6], in experiment [3], in experiment [4] and in [2] was “inactive” in each case.

With `Cn1cc(-c2ccc3ncc(Cc4ccc5ncccc5c4)n3n2)cn1`, in experiment [1], the Potency result is “inactive”. The values for the Potency in [5] and in experiment [6] were 12 µM (active) and 0.756 µM (active), respectively.

Take `O=S(=O)(O)CCSSCCS(=O)(=O)O`: the Potency result in experiment [1], in [3] and in [4] was “inactive” throughout.

For the compound `OC[C@@H](O)[C@@H](O)[C@H](O)[C@@H](O)CO`, the Potency entry in experiment [1], in experiment [3] and in experiment [4] was “inactive” each time.

As for `NC(=O)Nc1sc(-c2ccc(F)cc2)cc1C(N)=O`, in [1], the Potency entry was “inactive”. Also, the Potency in experiment [3] is 3.32 µM (active); in experiment [4], 3.72 µM (active).

For the compound `Oc1cc2c(cc1O)C1c3ccc(O)c(O)c3OCC1(O)C2` (stereo unspecified), the Potency result in experiment [1] and in experiment [5] was “inactive” each time. Further, the Potency in experiment [6] is 21.3 µM (active).

In the case of `C=C(C)[C@@H]1CC[C@]2(C)CC[C@]3(C)[C@H](CC[C@@H]4[C@@]5(C)CC[C@H](O)C(C)(C)[C@H]5CC[C@]43C)[C@@H]12`, the Potency result in experiment [1], in experiment [3] and in [4] was “inactive” in each case.
